Measured values from ChEMBL document CHEMBL5308504, “Tm Shift (DSF) assay results for EUbOPEN Chemogenomics Library” (2023).

How the values were obtained:
Conditions in all cases: Compound concentration 20.0 uM, Protein concentration 2.0 uM, Result type QC Liability
[1] = target: Tyrosine-protein kinase ABL1 (Homo sapiens) (UniProt P00519)
[2] = target: Cyclin-dependent kinase 2 (Homo sapiens) (UniProt P24941)
[3] = target: Casein kinase I isoform delta (Homo sapiens) (UniProt P48730)
[4] = target: Glycogen synthase kinase-3 beta (Homo sapiens) (UniProt P49841)
Sequence of Glycogen synthase kinase-3 beta (Homo sapiens) (P49841 whole entry, looked up): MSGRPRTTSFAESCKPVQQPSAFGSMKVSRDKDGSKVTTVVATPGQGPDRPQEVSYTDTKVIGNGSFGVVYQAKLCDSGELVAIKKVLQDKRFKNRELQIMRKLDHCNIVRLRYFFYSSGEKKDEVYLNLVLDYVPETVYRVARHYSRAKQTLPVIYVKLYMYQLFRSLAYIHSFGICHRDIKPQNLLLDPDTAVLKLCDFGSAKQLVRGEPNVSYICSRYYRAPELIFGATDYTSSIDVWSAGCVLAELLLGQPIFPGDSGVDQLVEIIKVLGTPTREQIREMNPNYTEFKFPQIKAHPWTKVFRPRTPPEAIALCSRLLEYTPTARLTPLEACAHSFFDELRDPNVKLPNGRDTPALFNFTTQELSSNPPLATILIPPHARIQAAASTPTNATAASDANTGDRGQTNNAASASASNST

[5] = target: Mitogen-activated protein kinase 1 (Homo sapiens) (UniProt P28482)
Sequence of Mitogen-activated protein kinase 1 (Homo sapiens) (P28482 whole entry): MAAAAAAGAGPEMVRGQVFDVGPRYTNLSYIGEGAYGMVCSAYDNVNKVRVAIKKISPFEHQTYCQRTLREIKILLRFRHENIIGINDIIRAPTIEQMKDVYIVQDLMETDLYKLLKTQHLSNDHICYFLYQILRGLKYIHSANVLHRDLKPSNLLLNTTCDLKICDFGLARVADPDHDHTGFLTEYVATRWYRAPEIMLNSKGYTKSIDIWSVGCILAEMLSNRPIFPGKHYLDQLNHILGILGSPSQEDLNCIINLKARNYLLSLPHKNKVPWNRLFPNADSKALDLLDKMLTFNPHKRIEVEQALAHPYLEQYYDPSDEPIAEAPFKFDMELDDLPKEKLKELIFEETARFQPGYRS

[6] = target: T1, Aurora kinase A (Homo sapiens) (UniProt O14965)
T1 sequence (whole entry): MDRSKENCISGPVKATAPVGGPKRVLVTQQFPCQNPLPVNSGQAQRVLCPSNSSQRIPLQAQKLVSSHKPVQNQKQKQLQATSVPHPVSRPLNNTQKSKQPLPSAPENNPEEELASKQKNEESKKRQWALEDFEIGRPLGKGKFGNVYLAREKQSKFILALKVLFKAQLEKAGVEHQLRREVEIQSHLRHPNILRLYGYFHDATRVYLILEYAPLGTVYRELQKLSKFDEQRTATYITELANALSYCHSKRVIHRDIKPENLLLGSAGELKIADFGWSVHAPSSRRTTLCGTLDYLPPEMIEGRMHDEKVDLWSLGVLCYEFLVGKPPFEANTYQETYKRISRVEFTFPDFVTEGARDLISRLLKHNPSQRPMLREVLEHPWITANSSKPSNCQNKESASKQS

[7] = target: T2, Transcription intermediary factor 1-alpha (Homo sapiens) (UniProt O15164)
T2 sequence (whole entry): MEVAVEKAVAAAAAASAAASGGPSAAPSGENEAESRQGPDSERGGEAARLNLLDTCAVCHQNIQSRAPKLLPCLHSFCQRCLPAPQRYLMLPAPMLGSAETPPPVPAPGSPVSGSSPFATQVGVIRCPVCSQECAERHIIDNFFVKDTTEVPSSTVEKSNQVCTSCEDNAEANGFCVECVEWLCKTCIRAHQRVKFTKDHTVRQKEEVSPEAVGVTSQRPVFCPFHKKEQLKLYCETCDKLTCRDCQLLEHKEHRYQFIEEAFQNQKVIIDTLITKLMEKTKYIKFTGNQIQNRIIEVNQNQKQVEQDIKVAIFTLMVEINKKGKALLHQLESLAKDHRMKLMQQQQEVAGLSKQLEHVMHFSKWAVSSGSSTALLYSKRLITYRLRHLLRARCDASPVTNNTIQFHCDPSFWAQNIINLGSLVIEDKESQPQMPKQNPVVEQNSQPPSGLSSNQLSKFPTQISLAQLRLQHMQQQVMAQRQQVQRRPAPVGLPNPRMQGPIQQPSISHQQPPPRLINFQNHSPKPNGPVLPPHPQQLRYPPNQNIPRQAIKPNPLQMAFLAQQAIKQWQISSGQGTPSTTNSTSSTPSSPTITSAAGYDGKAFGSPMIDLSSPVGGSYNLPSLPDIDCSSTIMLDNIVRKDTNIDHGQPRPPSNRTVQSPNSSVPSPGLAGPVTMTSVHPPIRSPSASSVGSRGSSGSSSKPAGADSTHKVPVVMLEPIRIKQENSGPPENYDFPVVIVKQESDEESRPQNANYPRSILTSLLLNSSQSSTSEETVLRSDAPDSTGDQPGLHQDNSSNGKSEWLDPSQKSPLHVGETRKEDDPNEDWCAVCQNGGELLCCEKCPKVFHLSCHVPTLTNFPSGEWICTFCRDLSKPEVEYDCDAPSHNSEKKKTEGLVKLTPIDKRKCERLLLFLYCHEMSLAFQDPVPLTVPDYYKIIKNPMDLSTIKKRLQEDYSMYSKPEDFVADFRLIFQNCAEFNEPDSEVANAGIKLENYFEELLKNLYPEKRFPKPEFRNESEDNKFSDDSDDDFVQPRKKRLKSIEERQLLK

Sequence of Tyrosine-protein kinase ABL1 (Homo sapiens) (P00519 whole entry): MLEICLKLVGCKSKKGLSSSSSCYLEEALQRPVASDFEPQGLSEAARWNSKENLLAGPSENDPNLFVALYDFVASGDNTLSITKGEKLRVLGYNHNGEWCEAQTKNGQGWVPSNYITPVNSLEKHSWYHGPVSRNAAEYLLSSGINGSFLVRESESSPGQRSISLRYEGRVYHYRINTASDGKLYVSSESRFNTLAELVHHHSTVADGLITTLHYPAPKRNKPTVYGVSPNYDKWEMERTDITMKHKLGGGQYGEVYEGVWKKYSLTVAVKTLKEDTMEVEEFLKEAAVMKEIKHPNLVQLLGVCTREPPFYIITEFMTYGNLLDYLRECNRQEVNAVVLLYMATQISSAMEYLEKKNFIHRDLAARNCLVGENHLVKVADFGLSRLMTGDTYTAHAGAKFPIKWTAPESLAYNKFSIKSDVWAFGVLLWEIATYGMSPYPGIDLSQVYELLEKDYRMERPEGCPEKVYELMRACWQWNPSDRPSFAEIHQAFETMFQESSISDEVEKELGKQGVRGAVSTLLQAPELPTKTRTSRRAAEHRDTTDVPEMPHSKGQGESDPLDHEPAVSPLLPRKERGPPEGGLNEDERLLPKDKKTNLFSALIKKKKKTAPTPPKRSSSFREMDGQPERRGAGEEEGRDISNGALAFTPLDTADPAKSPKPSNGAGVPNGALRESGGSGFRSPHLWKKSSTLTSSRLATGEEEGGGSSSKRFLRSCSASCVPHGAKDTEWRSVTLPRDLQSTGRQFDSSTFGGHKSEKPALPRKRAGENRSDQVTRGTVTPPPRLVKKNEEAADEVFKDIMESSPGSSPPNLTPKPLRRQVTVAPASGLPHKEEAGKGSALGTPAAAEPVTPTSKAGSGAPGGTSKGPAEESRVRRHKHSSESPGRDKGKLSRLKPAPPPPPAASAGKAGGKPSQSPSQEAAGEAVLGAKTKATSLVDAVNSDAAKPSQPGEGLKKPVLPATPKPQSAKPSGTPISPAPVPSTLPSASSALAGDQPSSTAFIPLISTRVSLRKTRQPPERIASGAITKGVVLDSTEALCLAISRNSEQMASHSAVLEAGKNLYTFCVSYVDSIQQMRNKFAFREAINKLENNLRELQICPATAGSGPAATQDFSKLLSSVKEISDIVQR
Sequence of Casein kinase I isoform delta (Homo sapiens) (P48730 whole entry, looked up, canonical isoform): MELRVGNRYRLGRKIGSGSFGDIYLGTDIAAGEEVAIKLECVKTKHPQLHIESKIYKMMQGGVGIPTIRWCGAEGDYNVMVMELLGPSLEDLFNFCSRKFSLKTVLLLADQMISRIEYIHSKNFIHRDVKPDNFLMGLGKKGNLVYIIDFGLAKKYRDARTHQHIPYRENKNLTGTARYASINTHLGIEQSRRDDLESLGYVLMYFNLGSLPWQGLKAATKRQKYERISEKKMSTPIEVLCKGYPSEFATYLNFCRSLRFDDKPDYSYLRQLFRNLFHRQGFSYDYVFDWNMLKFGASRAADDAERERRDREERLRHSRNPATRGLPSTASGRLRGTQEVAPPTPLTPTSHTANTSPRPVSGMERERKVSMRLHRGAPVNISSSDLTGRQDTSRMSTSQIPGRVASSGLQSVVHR

Compound	ΔTm [1] [°C]	ΔTm [2] [°C]	ΔTm [3] [°C]	ΔTm [4] [°C]	ΔTm [5] [°C]	ΔTm [6] [°C]	ΔTm [7] [°C]
COc1nc2ccc([C@@](O)(c3ccc(Cl)cc3)c3cncn3C)cc2c(Cl)c1Cc1ccc(-n2cccn2)cc1	-0.22	-0.1	-0.84	-1.9	-0.39	-0.59	-0.54
Cc1nnc2n1-c1sc3c(c1C(c1ccccc1Cl)=NC2)CC(C(=O)N1CCOCC1)C3 (centres undefined)	0.38	1.08	0.02	-0.24	0.25	0.1	0.23
Cc1ccc2c(N)c(C(=O)NC3CCc4cc(N5CC6CCC(C5)N6)ccc4C3)sc2n1 (centres undefined)	0.14	-0.27	0.27	-0.23	0.3	-0.05	-1.89
CO[C@@H](C)CN1CC[C@]2(C)c3cc(O)ccc3C[C@H]1C2(C)C	0.73	0.61	0.53	-0.14	0.27	-0.25	0.53
Cc1cc(Cl)ccc1S(=O)(=O)NC[C@H]1C2CCC(CC2)[C@@H]1/C=C\CCCC(=O)O	-0.05	-0.53	-0.27	-1.54	0.13	-0.34	-0.51
C[C@@H](CN1CC[C@@]2(C)c3cccc(O)c3C[C@@H]1C2(C)C)OCc1ccccc1	-0.13	0.59	0.25	-1.13	0.48	0.13	0.17
CC[C@H]1[C@@H](O)[C@@H]2[C@H](CC[C@]3(C)[C@@H]([C@H](C)CCC(=O)O)CC[C@@H]23)[C@@]2(C)CC[C@@H](O)C[C@@H]12	-0.12	-0.27	0.56	-0.92	-0.09	-1.71	-1.62
C=CC(=O)N1CCC[C@@H](n2nc(-c3ccc(Oc4ccccc4)cc3)c3c(N)ncnc32)C1	2.63	0.83	0.7	-1.96	-6.31	6.21	-4.01
C[C@]12CC[C@@H]3c4ccc(C(N)=O)cc4CC[C@H]3[C@@H]1CC=C2c1cncc(F)c1	0.15	-0.32	-4.77	0	0.35	2.37	0.2
CS(=O)(=O)c1ccc(-c2cnc(N)c(C(=O)Nc3ccccc3)n2)cc1	0.67	0.23	-0.19	3.54	0.38	0.45	-1.74
C[C@H](CCC(=O)O)[C@H]1CC[C@H]2[C@@H]3CC[C@@H]4C[C@H](O)CC[C@]4(C)[C@H]3CC[C@]12C	-0.82	-1.65	-3.52	-3.06	-0.88	-4.37	-5.96
CN(C(=O)CCOCCOCCOCCOCCNc1cccc2c1C(=O)N(C1CCC(=O)NC1=O)C2=O)[C@H]1CC[C@@]2(C)[C@@H](CC[C@@H]3[C@@H]2CC[C@]2(C)[C@@H](c4ccc5ccncc5c4)CC[C@@H]32)C1 (some centres undefined)	1.62	0.45	-6.92	2.49	-1.53	-1.77	0
OCC1OC(n2cnc3cc(Cl)c(Cl)cc32)C(O)C1O (centres undefined)	0.32		1.91	0.18	0.27	0.42	-1.91
N[C@H](C(=O)O)[C@@H]1CC(Cl)=NO1	-0.08	0.85	0.22	0.23	0.14	-0.37	-0.82
C=CC(=O)Nc1ccc2[nH]c(=O)n(C3CCN(Cc4ccc(-c5ccc6c(c5)NC(=O)CO6)cc4)CC3)c2c1	0.74	-0.1	0.68	3.14	0.64	1.01	-2.17
C[C@@H]1CC[C@@]2(OC1)O[C@H]1[C@@H](O)[C@H]3[C@@H]4CC[C@H]5C[C@@H](O[C@@H]6O[C@H](CO)[C@H](O[C@@H]7O[C@H](CO)C(O)[C@H](O[C@@H]8OC[C@@H](O)[C@H](O)[C@H]8O)[C@H]7O[C@@H]7O[C@H](CO)[C@H](O)[C@H](O[C@@H]8O[C@H](CO)[C@@H](O)[C@H](O)[C@H]8O)[C@H]7O)[C@H](O)[C@H]6O)[C@H](O)C[C@]5(C)[C@H]4CC[C@]3(C)[C@H]1[C@@H]2C (some centres undefined)	0.2	0.55	0.07	-0.93	0.27	-0.73	-3.45
CCCn1cc(-c2cc(C3C(=O)N(CC)c4ccc(C(F)(F)F)cc4N(c4ccccc4)C3=O)cc(OC)c2O)cn1 (centres undefined)	-0.36	1.16	0.47	-1.32	-7.84	0.54	0.28
C[C@@H](CO)CCC[C@@H](C)[C@H]1CC[C@H]2[C@@H]3CC=C4C[C@@H](O)CC[C@]4(C)[C@H]3CC[C@]12C	0.11	0.17	0.59	-0.96	0.35	-1.67	-3
CNC(=O)c1cc(C(=O)NC2CC2)cn(Cc2ccccc2)c1=O	0.07	0.96	-0.04	-0.41	0.38	-0.78	-0.29
Cc1nnc2n1-c1sc3c(c1C(c1ccccc1Cl)=NC2)C[C@H](C(=O)N1CCOCC1)C3	0.62	0.85	0.25	0.26	0.42	-0.08	-0.99
